Experimental data: the supplement of paper PMC10042075
Several values for one entry are separate records, joined by “and”; a condition that tells them apart may be missing. Equal values may be shown once. Where a name gives a salt, the structure may show the parent alone. ± gives the standard deviation of the averaged measurements.

test system: LASCPC-01; test: cell viability relative to DMSO control (fraction); higher = less growth inhibition (more viable cells); settings: 2 µM; 72 h
Procedure: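 High-throughput single-dose screen in the LASCPC-01 NEPC cell line in 384-well plates. Cells were treated with each compound at 2 µM for 72 h, and viability was read by CellTiter-Glo luminescence. Values are normalised to the DMSO control (compound/DMSO) from three replicates; only the 5-HT-related subset of the 7315-compound library is given.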

Q: With `Fc1ccc([C@@H]2CCNC[C@H]2COc2ccc3c(c2)OCO3)cc1` [Paroxetine hydrochloride hemihydrate (MW = 374.83)] as the compound, how does the cell viability read?
A: 1.09

Q: `O=C(c1ccc(F)cc1)C1CCN(CCn2c(=O)[nH]c3ccccc3c2=O)CC1` [Ketanserin] was tested. Which cell viability did it give?
A: 0.968

Q: How did the cell viability turn out when `Cc1cc2c(cc1Cl)N(C(=O)Nc1cccc3ncccc13)CC2` was run?
A: 0.693

Q: `NC(N)=NC(N)=Nc1cccc(Cl)c1` [1-(m-Chlorophenyl)-biguanide hydrochloride] was tested. Which cell viability did it give?
A: 1.03

Q: How did the cell viability turn out when `CC1(C)C(=O)N(CCN2CCC(C(=O)c3ccc(F)cc3)CC2)c2ccccc21` [LY-310,762 hydrochloride] was run?
A: 0.89

Q: `CC1CCN(CC[C@H]2CCCN2S(=O)(=O)c2cccc(O)c2)CC1` was tested. Which cell viability did it give?
A: 0.707 and 0.855

Q: With `CN(C)CC[C@@H](c1ccc(Cl)cc1)c1ccccn1` [Dexchlorpheniramine Maleate] as the compound, how does the cell viability read?
A: 0.891

Q: `CN1CCC(c2c[nH]c3ccc(NC(=O)c4ccc(F)cc4)cc23)CC1` was tested. Which cell viability did it give?
A: 0.954

Q: How did the cell viability turn out when `CN1CC2c3ccccc3Oc3ccc(Cl)cc3C2C1` (stereo not given) [Asenapine] was run?
A: 0.974

Q: How did the cell viability turn out when `O=C(CCCCCN1CCN(c2ccccc2-c2ccccc2)CC1)NC1CCCc2ccccc21` (stereo not given) [LP 12 hydrochloride hydrate] was run?
A: 0.972

Q: Which cell viability does the source give for `Cn1c(=O)cnn(CCCCN2CCN(c3ncccn3)CC2)c1=O` [Eptapirone] here?
A: 0.947

Q: Which cell viability does the source give for `O=C1CCc2ccc(OCCCCN3CCN(c4cccc(Cl)c4Cl)CC3)cc2N1` [Aripiprazole] here?
A: 1.05

Q: Which cell viability does the source give for `CN1CCC[C@@H]1Cc1c[nH]c2ccc(CCS(=O)(=O)c3ccccc3)cc12` [Eletriptan hydrobromide] here?
A: 1.21

Q: For `CN1CCN(c2nc3cc(C(F)(F)F)ccc3n3cccc23)CC1`, which cell viability is on record?
A: 0.521

Q: With `CC(C)c1cc(-c2ccc(F)c3ccccc23)nc(N)n1` as the compound, how does the cell viability read?
A: 1.05 and 0.845 and 0.897

Q: For `C=C1C(=O)O[C@H]2[C@H]1CC/C(C)=C/CC[C@@]1(C)O[C@@H]21` [Parthenolide], which cell viability is on record?
A: 0.323

Q: For `O=C(O[C@@H]1C[C@@H]2C[C@H]3C[C@H](C1)N2CC3=O)c1c[nH]c2ccccc12` [Dolasetron mesylate hydrate], which cell viability is on record?
A: 1.07

Q: `COC(=O)[C@H]1[C@H]2C[C@@H]3c4[nH]c5cc(OC)ccc5c4CCN3C[C@H]2C[C@@H](OC(=O)c2cc(OC)c(OC)c(OC)c2)[C@@H]1OC` [Reserpine] was tested. Which cell viability did it give?
A: 0.918

Q: For `Fc1ccc2c(CCNCc3cccc(OCC(F)(F)C(F)F)c3)c[nH]c2c1` [idalopirdine], which cell viability is on record?
A: 0.923

Q: `C=CCc1ccccc1OCC(O)CNC(C)C` (stereo not given) [Alprenolol] was tested. Which cell viability did it give?
A: 1.03

Q: With `COc1cccc([C@H](O)C2CCN(CCc3ccc(F)cc3)CC2)c1OC` [Volinanserin] as the compound, how does the cell viability read?
A: 1.06

Q: `COc1cc(/C=C/C(=O)O)ccc1O` [Sodium ferulic] was tested. Which cell viability did it give?
A: 0.909

Q: With `CNCCC(Oc1ccc(C(F)(F)F)cc1)c1ccccc1` (stereo not given) [Fluoxetine hydrochloride] as the compound, how does the cell viability read?
A: 0.686

Q: How did the cell viability turn out when `O=c1[nH]c2ccccc2n1CCN1CCN(c2cccc(C(F)(F)F)c2)CC1` [Flibanserin] was run?
A: 1.02

Q: With `N[C@@H](Cc1c[nH]c2ccc(O)cc12)C(=O)O` [5-Hydroxy-L-tryptophan] as the compound, how does the cell viability read?
A: 1.04

Q: How did the cell viability turn out when `CN(C)CCCN1c2ccccc2CCc2ccccc21` [Imipramine hydrochloride] was run?
A: 1.13

Q: With `COc1ccccc1N1CCN(CCCNc2cc(=O)n(C)c(=O)n2C)CC1` [Urapidil HCl] as the compound, how does the cell viability read?
A: 0.425

Q: How did the cell viability turn out when `CN1CCCCC1CCN1c2ccccc2Sc2ccc([S+](C)[O-])cc21` (stereo not given) [Mesoridazine Besylate] was run?
A: 1.07

Q: How did the cell viability turn out when `Cc1cnc(CNCC2(F)CCN(C(=O)c3ccc(F)c(Cl)c3)CC2)nc1` was run?
A: 0.989

Q: Which cell viability does the source give for `CN(C)CCCN1c2ccccc2CCc2ccc(Cl)cc21` [Clomipramine hydrochloride] here?
A: 0.987

Q: For `O=C(OC1C[C@@H]2CC3C[C@H](C1)N2CC3=O)c1c[nH]c2ccccc12` (stereo not given in full) [Dalasetron Mesylate Hydrate], which cell viability is on record?
A: 0.985

Q: How did the cell viability turn out when `COc1cccc(CCc2ccccc2OCC(CN(C)C)OC(=O)CCC(=O)O)c1` (stereo not given) [Sarpogrelate hydrochloride] was run?
A: 1.09

Q: How did the cell viability turn out when `N=C(N)NC(=N)Nc1ccccc1` [Phenylbiguanide] was run?
A: 0.637

Q: With `CCN1CCN(c2cc(-c3ccc(F)cc3)c3c(n2)CCCCCC3)CC1` [Blonanserin] as the compound, how does the cell viability read?
A: 0.776

Q: `CNS(=O)(=O)CCc1ccc2[nH]cc(C3CCN(C)CC3)c2c1` [Naratriptan hydrochloride] was tested. Which cell viability did it give?
A: 1.02

Q: `COCCCN1CCC(NC(=O)c2cc(Cl)c(N)c3c2OCC3)CC1` [Prucalopride Succinat] was tested. Which cell viability did it give?
A: 1.1

Q: How did the cell viability turn out when `Clc1ccc2c(c1)N=C(N1CCNCC1)c1ccccc1N2` [N-Desmethylclozapine] was run?
A: 0.907

Q: Which cell viability does the source give for `Cc1cc2c(s1)Nc1ccccc1N=C2N1CCN(C)CC1` [Olanzapine] here?
A: 1.02 ± 0.042

Q: `CN1[C@@H]2CC[C@H]1C[C@@H](OC(=O)c1c[nH]c3ccccc13)C2` [Tropisetron] was tested. Which cell viability did it give?
A: 1.01

Q: `O=C1[C@@H]2[C@H]3CC[C@H](C3)[C@@H]2C(=O)N1CCCCN1CCN(c2ncccn2)CC1` [Tandospirone citrate] was tested. Which cell viability did it give?
A: 0.477
